Source: ChEMBL document CHEMBL1961873, “Compounds: GSK PKIS; Assays: Nanosyn kinase panel” (2012)

What was measured:
[1] = target: T1, 3-phosphoinositide-dependent protein kinase 1 (Homo sapiens) (UniProt O15530); settings: at 0.1 µM;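 note: values are mean inhibition of PDK1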
T1 sequence (whole entry): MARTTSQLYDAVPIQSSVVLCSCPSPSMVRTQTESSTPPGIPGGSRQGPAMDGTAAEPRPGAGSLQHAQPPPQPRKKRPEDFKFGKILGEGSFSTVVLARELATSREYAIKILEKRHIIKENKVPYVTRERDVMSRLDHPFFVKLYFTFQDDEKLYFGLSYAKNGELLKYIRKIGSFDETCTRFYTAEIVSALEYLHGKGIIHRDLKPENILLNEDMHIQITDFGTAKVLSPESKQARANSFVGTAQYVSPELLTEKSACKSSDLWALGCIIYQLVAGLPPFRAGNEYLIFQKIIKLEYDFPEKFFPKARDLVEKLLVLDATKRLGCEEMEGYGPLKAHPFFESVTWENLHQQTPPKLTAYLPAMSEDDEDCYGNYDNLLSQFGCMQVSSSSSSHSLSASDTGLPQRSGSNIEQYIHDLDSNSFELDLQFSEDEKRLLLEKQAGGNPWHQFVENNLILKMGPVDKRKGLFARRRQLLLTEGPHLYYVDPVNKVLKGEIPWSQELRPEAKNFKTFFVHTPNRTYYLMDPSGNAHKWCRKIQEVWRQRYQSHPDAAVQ

[2] = target: cAMP-dependent protein kinase catalytic subunit alpha (Homo sapiens) (UniProt P17612); settings: at 0.1 µM
[3] = target: cAMP-dependent protein kinase catalytic subunit alpha (Homo sapiens) (UniProt P17612); settings: at 1 µM
[4] = target: Protein kinase C alpha type (Homo sapiens) (UniProt P17252); settings: at 0.1 µM
[5] = target: Protein kinase C alpha type (Homo sapiens) (UniProt P17252); settings: at 1 µM
[6] = target: Protein kinase C beta type (Homo sapiens) (UniProt P05771); settings: at 0.1 µM
Chain of Protein kinase C beta type (Homo sapiens) (P05771 2-671 limits assumed): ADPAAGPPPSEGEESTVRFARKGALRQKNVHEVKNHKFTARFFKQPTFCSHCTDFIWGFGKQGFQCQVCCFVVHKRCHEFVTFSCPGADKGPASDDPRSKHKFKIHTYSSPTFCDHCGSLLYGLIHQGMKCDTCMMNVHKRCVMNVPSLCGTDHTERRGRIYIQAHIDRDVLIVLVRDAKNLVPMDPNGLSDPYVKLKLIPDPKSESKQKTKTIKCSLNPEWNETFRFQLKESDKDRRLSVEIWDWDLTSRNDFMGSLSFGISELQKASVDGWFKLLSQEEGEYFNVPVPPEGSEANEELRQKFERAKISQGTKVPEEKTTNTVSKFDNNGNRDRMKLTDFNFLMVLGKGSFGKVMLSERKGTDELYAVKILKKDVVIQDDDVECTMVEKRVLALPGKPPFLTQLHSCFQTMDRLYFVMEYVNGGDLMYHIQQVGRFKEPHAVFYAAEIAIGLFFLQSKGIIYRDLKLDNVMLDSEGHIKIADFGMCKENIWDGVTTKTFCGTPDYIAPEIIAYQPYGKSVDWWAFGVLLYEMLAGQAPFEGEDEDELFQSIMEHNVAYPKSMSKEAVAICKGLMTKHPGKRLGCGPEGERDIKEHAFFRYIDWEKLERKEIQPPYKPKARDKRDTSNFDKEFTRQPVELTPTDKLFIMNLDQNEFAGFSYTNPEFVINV

[7] = target: Protein kinase C beta type (Homo sapiens) (UniProt P05771); settings: at 1 µM
[8] = target: Protein kinase C eta type (Homo sapiens) (UniProt P24723); settings: at 0.1 µM
Chain of Protein kinase C eta type (Homo sapiens) (P24723 whole entry): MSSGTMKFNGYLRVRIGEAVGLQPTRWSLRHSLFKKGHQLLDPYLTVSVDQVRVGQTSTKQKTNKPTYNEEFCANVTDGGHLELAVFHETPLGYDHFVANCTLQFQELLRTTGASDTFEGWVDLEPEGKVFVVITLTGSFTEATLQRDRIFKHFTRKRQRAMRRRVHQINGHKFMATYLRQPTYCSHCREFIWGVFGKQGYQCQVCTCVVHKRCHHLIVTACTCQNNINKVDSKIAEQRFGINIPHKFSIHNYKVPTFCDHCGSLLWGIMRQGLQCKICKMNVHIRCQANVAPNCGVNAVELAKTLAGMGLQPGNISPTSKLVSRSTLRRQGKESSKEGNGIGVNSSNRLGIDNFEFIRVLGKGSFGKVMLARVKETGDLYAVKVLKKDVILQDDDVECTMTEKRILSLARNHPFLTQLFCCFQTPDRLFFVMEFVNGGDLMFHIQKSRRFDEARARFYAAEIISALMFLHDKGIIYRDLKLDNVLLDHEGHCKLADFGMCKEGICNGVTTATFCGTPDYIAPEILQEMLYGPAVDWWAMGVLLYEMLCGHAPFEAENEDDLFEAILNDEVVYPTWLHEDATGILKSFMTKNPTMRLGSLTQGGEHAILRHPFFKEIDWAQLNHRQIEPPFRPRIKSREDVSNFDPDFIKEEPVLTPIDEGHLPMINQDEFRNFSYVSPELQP

[9] = target: Protein kinase C eta type (Homo sapiens) (UniProt P24723); settings: at 1 µM
[10] = target: Protein kinase C gamma type (Homo sapiens) (UniProt P05129); settings: at 0.1 µM
[11] = target: Protein kinase C gamma type (Homo sapiens) (UniProt P05129); settings: at 1 µM
[12] = target: T2, Protein kinase C iota type (Homo sapiens) (UniProt P41743); settings: at 0.1 µM
T2 sequence (whole entry): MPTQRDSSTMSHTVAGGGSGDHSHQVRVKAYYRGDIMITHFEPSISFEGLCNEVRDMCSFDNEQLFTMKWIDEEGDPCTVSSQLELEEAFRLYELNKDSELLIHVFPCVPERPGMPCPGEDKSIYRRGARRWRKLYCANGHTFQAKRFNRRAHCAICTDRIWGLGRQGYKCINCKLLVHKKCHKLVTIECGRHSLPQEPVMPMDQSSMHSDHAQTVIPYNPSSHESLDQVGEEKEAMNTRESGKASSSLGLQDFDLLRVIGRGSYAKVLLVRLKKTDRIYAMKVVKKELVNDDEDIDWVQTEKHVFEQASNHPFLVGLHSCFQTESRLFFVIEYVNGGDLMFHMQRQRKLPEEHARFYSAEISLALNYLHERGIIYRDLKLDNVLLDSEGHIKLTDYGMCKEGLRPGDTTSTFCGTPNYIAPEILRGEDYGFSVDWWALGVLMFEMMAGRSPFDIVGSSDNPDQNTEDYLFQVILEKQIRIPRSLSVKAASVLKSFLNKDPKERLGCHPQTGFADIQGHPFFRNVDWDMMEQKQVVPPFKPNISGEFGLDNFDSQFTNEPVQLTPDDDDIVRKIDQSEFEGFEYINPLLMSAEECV

[13] = target: T2, Protein kinase C iota type (Homo sapiens); settings: at 1 µM
[14] = target: Protein kinase C theta type (Homo sapiens) (UniProt Q04759); settings: at 0.1 µM
Chain of Protein kinase C theta type (Homo sapiens) (Q04759 whole entry, looked up): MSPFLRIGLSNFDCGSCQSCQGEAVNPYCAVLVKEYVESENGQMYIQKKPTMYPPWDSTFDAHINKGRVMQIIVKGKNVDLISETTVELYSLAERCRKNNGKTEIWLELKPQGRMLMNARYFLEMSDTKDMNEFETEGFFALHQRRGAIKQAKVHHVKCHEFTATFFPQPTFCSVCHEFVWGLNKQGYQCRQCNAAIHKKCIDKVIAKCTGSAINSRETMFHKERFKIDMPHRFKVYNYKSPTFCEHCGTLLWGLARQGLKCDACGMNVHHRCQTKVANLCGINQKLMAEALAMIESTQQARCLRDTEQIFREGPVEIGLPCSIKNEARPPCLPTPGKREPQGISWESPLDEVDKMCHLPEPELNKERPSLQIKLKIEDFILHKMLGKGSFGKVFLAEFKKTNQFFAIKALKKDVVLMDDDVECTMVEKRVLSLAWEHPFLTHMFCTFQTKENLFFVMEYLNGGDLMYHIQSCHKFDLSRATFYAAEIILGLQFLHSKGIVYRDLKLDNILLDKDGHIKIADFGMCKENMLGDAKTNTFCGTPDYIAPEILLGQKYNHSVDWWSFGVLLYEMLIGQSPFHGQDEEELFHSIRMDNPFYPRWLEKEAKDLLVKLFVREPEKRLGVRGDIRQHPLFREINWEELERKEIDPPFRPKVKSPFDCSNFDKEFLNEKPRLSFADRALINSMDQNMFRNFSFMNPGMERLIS

[15] = target: Protein kinase C theta type (Homo sapiens) (UniProt Q04759); settings: at 1 µM
[16] = target: Protein kinase C beta type (Homo sapiens) (UniProt P05771); settings: at 0.1 µM; remark: listed apart in the source
[17] = target: Protein kinase C beta type (Homo sapiens) (UniProt P05771); settings: at 1 µM; remark: listed apart in the source
[18] = target: T3, Serine/threonine-protein kinase D1 (Homo sapiens) (UniProt Q15139); settings: at 0.1 µM
T3 sequence (whole entry): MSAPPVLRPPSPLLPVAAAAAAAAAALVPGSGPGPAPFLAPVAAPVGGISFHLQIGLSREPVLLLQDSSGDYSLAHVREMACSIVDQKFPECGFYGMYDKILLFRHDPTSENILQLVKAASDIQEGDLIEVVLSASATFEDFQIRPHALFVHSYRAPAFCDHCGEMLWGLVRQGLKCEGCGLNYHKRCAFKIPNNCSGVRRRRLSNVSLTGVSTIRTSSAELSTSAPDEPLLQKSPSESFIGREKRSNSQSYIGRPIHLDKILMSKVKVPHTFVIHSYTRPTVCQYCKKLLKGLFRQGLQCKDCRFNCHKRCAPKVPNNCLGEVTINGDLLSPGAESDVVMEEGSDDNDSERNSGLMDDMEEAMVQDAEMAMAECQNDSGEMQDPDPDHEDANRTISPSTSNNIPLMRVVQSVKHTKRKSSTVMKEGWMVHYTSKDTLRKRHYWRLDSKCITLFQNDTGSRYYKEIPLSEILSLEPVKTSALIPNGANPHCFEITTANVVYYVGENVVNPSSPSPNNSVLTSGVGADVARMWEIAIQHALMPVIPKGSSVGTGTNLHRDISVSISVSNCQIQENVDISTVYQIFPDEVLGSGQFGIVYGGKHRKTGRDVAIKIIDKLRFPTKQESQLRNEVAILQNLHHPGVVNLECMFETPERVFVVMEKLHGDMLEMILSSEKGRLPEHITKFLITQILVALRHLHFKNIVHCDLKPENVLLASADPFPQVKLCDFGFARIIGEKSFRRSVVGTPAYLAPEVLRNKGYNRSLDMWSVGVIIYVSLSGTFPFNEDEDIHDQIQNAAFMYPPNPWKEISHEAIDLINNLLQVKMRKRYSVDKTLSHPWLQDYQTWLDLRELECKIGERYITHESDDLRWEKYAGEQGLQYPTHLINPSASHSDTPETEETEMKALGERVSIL

[19] = target: T3, Serine/threonine-protein kinase D1 (Homo sapiens); settings: at 1 µM
[20] = target: T4, Serine/threonine-protein kinase D2 (Homo sapiens) (UniProt Q9BZL6); settings: at 0.1 µM;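 note: reported percent inhibition values are means, part of the GSK PKIS kinase panel screen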
T4 sequence (whole entry): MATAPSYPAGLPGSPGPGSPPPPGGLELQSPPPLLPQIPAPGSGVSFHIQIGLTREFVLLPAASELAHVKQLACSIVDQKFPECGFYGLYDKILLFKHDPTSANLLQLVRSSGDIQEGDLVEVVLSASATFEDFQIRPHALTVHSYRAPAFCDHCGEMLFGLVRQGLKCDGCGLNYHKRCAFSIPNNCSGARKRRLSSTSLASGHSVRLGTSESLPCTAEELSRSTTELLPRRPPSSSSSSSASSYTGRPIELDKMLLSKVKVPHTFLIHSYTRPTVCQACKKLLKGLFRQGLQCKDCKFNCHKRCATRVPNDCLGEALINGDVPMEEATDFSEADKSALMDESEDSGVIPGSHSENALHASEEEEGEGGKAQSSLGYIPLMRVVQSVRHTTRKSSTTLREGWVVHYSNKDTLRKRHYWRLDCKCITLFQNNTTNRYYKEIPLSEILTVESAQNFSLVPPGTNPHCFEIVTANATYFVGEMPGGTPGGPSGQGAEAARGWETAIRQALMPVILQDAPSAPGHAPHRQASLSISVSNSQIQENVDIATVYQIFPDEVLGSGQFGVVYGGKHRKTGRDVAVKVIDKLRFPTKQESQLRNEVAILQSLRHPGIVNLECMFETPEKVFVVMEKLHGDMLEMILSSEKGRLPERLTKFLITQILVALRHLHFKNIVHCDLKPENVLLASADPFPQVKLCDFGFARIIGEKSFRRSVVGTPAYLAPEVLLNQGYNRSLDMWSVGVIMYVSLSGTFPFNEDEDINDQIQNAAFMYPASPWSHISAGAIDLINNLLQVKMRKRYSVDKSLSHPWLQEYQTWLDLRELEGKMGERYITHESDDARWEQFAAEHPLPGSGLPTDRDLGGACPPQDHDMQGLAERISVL

Row | Structure (SMILES) | inhibition [1] [%] | inhibition [2] [%] | inhibition [3] [%] | inhibition [4] [%] | inhibition [5] [%] | inhibition [6] [%] | inhibition [7] [%] | inhibition [8] [%] | inhibition [9] [%] | inhibition [10] [%] | inhibition [11] [%] | inhibition [12] [%] | inhibition [13] [%] | inhibition [14] [%] | inhibition [15] [%] | inhibition [16] [%] | inhibition [17] [%] | inhibition [18] [%] | inhibition [19] [%] | inhibition [20] [%]
1 | CS(=O)(=O)CCNCc1cc(-c2cc3c(Nc4ccc(OCc5cccc(F)c5)c(Cl)c4)ncnc3s2)cs1 | 2.06 | 1.96 | 1.98 | 0.73 | 1.44 | 0.43 | 1.19 | 5.83 | 7.05 | 2.95 | 0.58 | 1.33 | 1.53 | 2.91 | 4.44 | 0.62 | 2 | 4.69 | 8.12 | 4.1
2 | NC(=O)c1cc(-c2ccc(F)cc2)cc(-c2ccncc2)c1N | 1.54 | 1.46 | 3.06 | 0.16 | 1.21 | -1.29 | 3.15 | 3.71 | 8.19 | 0.15 | 5.15 | 0.73 | 0.87 | 1.84 | 3.65 | 1.46 | 1.35 | 4.65 | 3.31 | 3.51
3 | O=C(NCC1CC1)c1ccc(-c2cccc(C(=O)NC3CC3)c2)cc1 | 0.6 | 0.93 | 0.36 | 1.02 | 0.96 | -0.06 | -2 | 3.93 | -1.4 | 4.6 | -1.2 | 2.21 | 3.55 | 1.24 | -0.68 | 0.69 | -1.18 | 1.97 | 2.45 | 2.36
4 | COc1ccc2cc(-c3c(-c4ccncc4)nc(-c4ccc([S+](C)[O-])cc4C)n3C)ccc2c1 (stereo not given) | 0.48 | 2.01 | 21.8 | 0.33 | 1.35 | 2.04 | 13 | 0.16 | 0.69 | -0.82 | -0.38 | 0.41 | -0.63 | -1.05 | -1.26 | 0.04 | 5.01 | -0.67 | -0.16 | -0.62
5 | c1ccc(Oc2ccc(Nc3ncc(-c4ccccc4)o3)cc2)cc1 | 3.8 | 1.26 | 5.43 | 1.03 | 1.47 | 1.14 | 0.76 | -1.38 | -0.47 | 1.13 | 3.46 | 1.87 | 0.57 | 1.08 | 0.33 | 0.45 | 1.67 | 2.12 | 4.49 | 1.43
6 | CCS(=O)(=O)c1ccc(OC)c(Nc2ncc(-c3ccccc3Cl)o2)c1 | 4.14 | 1.17 | 1.75 | 0.48 | 1.87 | 0.67 | 0.07 | 0.14 | 0.6 | -2.72 | 5.15 | 0.15 | -1.52 | -0.01 | 2.29 | -0.13 | 2.01 | 1.52 | 1.41 | 1.21
7 | Fc1ccc(-c2c(-c3ccncc3)nc3n2CCS3)cc1 | 2.05 | -0.65 | 13.2 | -2.65 | -2.48 | 2.56 | 15.9 | -2.42 | 7.59 | 1 | 4.08 | 1.39 | 1.01 | 1.55 | 4.99 | 1.11 | 3.63 | -0.81 | 2.14 | -0.29
8 | COC(=O)Nc1nc2ccc(Sc3ccc(NC(=O)Nc4cc(C(F)(F)F)ccc4F)cc3)cc2[nH]1 | 1.38 | -0.04 | 2.01 | 0.22 | 0.15 | 0.84 | 0.31 | -1.46 | 0.54 | 2.88 | 4.57 | -0.54 | 0.22 | 0.15 | 0.22 | 0.31 | 0.4 | 0.94 | 0.37 | -0.22
9 | COc1cc2ncn(-c3cc(OCc4ccccc4C(F)(F)F)c(C(C)=O)s3)c2cc1OC | 0.15 | 1.04 | 1.7 | -0.12 | 0.82 | 1.02 | 0.44 | 3.8 | 3.47 | -0.98 | 0.33 | 0.95 | 1.41 | 1.39 | 0.74 | 0.72 | 0.23 | 3.39 | 5.09 | 2.5
10 | NS(=O)(=O)c1ccc(Nc2cc(-c3ccc(O)c(F)c3)n[nH]2)cc1 | -2.08 | -2.2 | -0.83 | -0.97 | 0.4 | -0.01 | 0.79 | -3.29 | -5.2 | -3.75 | -0.85 | -0.61 | 0.05 | -1.75 | -1.1 | -0.96 | 0.72 | -1.96 | 4.59 | -2.32
11 | FC(F)(F)c1cccc(Nc2nccc(-c3cnn4nc(-c5ccccc5)ccc34)n2)c1 | -0.51 | 1.63 | 0.52 | -0.27 | 0.87 | -0.86 | 2.15 | 2.08 | 3.01 | 2.43 | 1.78 | 0.68 | 0.06 | 1.79 | 2.39 | 1.28 | 1.35 | 2.1 | 3.92 | 1.86
12 | Fc1ccc(-c2ncn(CCCN3CCOCC3)c2-c2ccncc2)cc1 | -0.98 | 0.23 | 1.67 | 1.44 | 1.07 | -0.46 | -0.8 | -2.71 | -1.13 | -1.84 | 0.34 | 0.16 | 0.41 | -0.92 | -2.08 | 0.1 | 0.17 | 1.04 | 2.24 | 2.15
13 | COc1cccc(-n2cnc3c(N/N=C/c4ccncc4)ncnc32)c1 | 0.77 | -1.92 | 0.18 | -2.58 | -3.28 | 3.24 | 5.82 | 3.47 | 0.69 | 0.93 | 3.14 | 0.58 | -0.97 | 0.62 | 4.42 | 2.34 | 2.1 | -2.1 | -5.45 | -4.34
